The nature of experiment [1]: NCI Yeast Anticancer Drug Screen. Data for the rad50 strain (AID 155).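 Also: 0% = growth of vehicle-only cultures of the same strain.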 As to conditions: S. cerevisiae rad50 strain growth inhibition, hits give high values. In short, it runs like this: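 Inhibition values express reduced yeast growth in compound-treated cultures relative to vehicle-treated controls.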
Experiment [2] can be described thus: NCI Yeast Anticancer Drug Screen. Data for the mec2-1 strain (AID 157). The conditions noted are these: S. cerevisiae mec2-1 strain, hits give high values. In short, it runs like this:
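Yeast mec2-1 mutant treated with compound. Readout: growth inhibition vs vehicle controls.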

The nature of experiment [3]: NCI Yeast Anticancer Drug Screen. Data for the sgs1 mgt1 strain (AID 161).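 Also: 0% = growth of cultures given vehicle only.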 As to conditions: S. cerevisiae sgs1 mgt1 strain, hits give high values. In short, it runs like this:
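Test agents were incubated with a DNA-repair-mutant yeast strain. Growth was then read and compared against vehicle-treated controls.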

The nature of experiment [4]: NCI Yeast Anticancer Drug Screen. Data for the cln2 rad14 strain (AID 165).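 Also: 0% = growth equal to vehicle treated cultures.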 As to conditions: S. cerevisiae cln2 rad14 strain, hits give high values. Put shortly:
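cln2 rad14 yeast strain; compound exposure; growth inhibition read vs vehicle controls.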

Experiment [5] can be described thus: NCI Yeast Anticancer Drug Screen. Data for the bub3 strain (AID 167). As to conditions: S. cerevisiae bub3 mutant strain, hits give high values. In short, it runs like this:
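Steps: expose the mutant yeast strain to compound; grow alongside vehicle-treated cultures; measure growth; express inhibition against the vehicle cultures.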

A short description of experiment [6]: NCI Yeast Anticancer Drug Screen. Data for the mlh1 rad18 strain (AID 175). The conditions noted are these: S. cerevisiae mlh1 rad18 strain growth inhibition, hits give high values. Put shortly:
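Yeast w/ defined DNA-repair lesions; compound exposure; growth vs vehicle controls → % inhibition.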

Setting [7] is: at 5.0 µM (retest, dose inferred, filed as 0.5).
Where [8] appears, read: at 50.0 µM (retest, dose inferred, filed as 5.0).

Data on 10 molecules can be found in PubChem BioAssay (NCI).

About 79,000 compounds went through this panel and 15% of them were active in at least one assay; those are over-represented in the sample as a whole. Values without a mark were called inactive. Activity calls are given as the source filed them. Rule as the data show it: active = growth inhibition above about 70%; inactive = the rest.

Regarding `N#CSCCl`, the growth inhibition in experiment [1] (setting [7]) is 0%; in experiment [1] (setting [8]), 42%; in experiment [1] (at 50.0 µM), 91.7% (active); in experiment [2] (setting [7]) it was 5%; in experiment [2] (setting [8]), 75% (active); in experiment [2] (at 50.0 µM), 92% (active). Further, the growth inhibition is -2% in experiment [3] (setting [7]); 20% in experiment [3] (setting [8]); 93.8% (active) in experiment [3] (at 50.0 µM); 1% in experiment [4] (setting [7]); 61% in experiment [4] (setting [8]); 91% (active) in experiment [4] (at 50.0 µM). Further, the figures for the growth inhibition in experiment [5] (setting [7]), in experiment [5] (setting [8]) and in experiment [5] (at 50.0 µM) were -4%, 93% (active) and 92.3% (active), respectively.
Consider `O=c1c2cc(Cl)ccc2[nH]c2cc(O)cc(O)c12`, for which the growth inhibition in experiment [1] (setting [7]) is -18%; in experiment [1] (setting [8]), 25%; in experiment [1] (at 50.0 µM), 70.5% (active); in experiment [2] (setting [7]) it was -43%; in experiment [2] (setting [8]), 3%; in experiment [2] (at 50.0 µM), -12.4%. The growth inhibition in experiment [3] (setting [7]) is -9%; in experiment [3] (setting [8]) it was 11%; in experiment [3] (at 50.0 µM), 21.5%; in experiment [4] (setting [7]) it was -15%; in experiment [4] (setting [8]) it was 16%; in experiment [4] (at 50.0 µM), 11.9%. Besides, the growth inhibition in experiment [5] (setting [7]) was -13%; in experiment [5] (setting [8]) it was 39%; in experiment [5] (at 50.0 µM), 15.1%; in experiment [6] (setting [7]), -20%; in experiment [6] (setting [8]), 45%; in experiment [6] (at 50.0 µM), 15.9%.
`NC(=O)N/N=C(/Cc1nc2ccccc2nc1C/C(=N/NC(N)=O)c1cccc2ccccc12)c1cccc2ccccc12`: the growth inhibition is -1% in experiment [1] (setting [7]); 9% in experiment [1] (setting [8]); 0.65% in experiment [1] (at 50.0 µM); -13% in experiment [2] (setting [7]); -7% in experiment [2] (setting [8]); 34.4% in experiment [2] (at 50.0 µM). Besides, the growth inhibition is -1% in experiment [3] (setting [7]); 17% in experiment [3] (setting [8]); 16.8% in experiment [3] (at 50.0 µM); -5% in experiment [4] (setting [7]); 2% in experiment [4] (setting [8]); 82.2% (active) in experiment [4] (at 50.0 µM). Also, the growth inhibition is -8% in experiment [5] (setting [7]); -10% in experiment [5] (setting [8]); 0.15% in experiment [5] (at 50.0 µM); -6% in experiment [6] (setting [7]); 6% in experiment [6] (setting [8]); 8.4% in experiment [6] (at 50.0 µM).
`Cc1c2cc[n+](C)cc2c(C)c2c1[nH]c1ccc(Cl)cc12`: the growth inhibition was 43% in experiment [1] (setting [7]); 97% (active) in experiment [1] (setting [8]); 90.2% (active) in experiment [1] (at 50.0 µM); 28% in experiment [2] (setting [7]); 99% (active) in experiment [2] (setting [8]); 92.4% (active) in experiment [2] (at 50.0 µM). Further, the growth inhibition in experiment [3] (setting [7]) was 48%; in experiment [3] (setting [8]), 99% (active); in experiment [3] (at 50.0 µM), 93% (active); in experiment [4] (setting [7]), 35%; in experiment [4] (setting [8]), 98% (active); in experiment [4] (at 50.0 µM) it was 92.1% (active). For the same molecule, the growth inhibition in experiment [5] (setting [7]) is 42%; in experiment [5] (setting [8]), 99% (active); in experiment [5] (at 50.0 µM), 91.6% (active); in experiment [6] (setting [7]) it was 51%; in experiment [6] (setting [8]), 99% (active); in experiment [6] (at 50.0 µM) it was 91% (active).
For the molecule `CC(C)OP(=O)(OC(C)C)/C(=N/Nc1ccc([N+](=O)[O-])cc1)NNC(=O)c1ccccc1`, the growth inhibition was -24% in experiment [1] (setting [7]); 61% in experiment [1] (setting [8]); 95.2% (active) in experiment [1] (at 50.0 µM); -12% in experiment [2] (setting [7]); 74% (active) in experiment [2] (setting [8]); 95.7% (active) in experiment [2] (at 50.0 µM). Also, the growth inhibition is -11% in experiment [3] (setting [7]); 53% in experiment [3] (setting [8]); 93.5% (active) in experiment [3] (at 50.0 µM); -21% in experiment [4] (setting [7]); 67% in experiment [4] (setting [8]); 87.2% (active) in experiment [4] (at 50.0 µM). Further, the growth inhibition was -15% in experiment [5] (setting [7]), 74% (active) in experiment [5] (setting [8]) and 94.9% (active) in experiment [5] (at 50.0 µM).
For `Nc1ccccc1SC(C[N+](=O)[O-])c1ccc2c(c1)OCO2` (stereo not drawn), the growth inhibition in experiment [1] (setting [7]) was 82% (active); in experiment [1] (setting [8]) it was 99% (active); in experiment [1] (at 50.0 µM), 98.8% (active); in experiment [2] (setting [7]), 72% (active); in experiment [2] (setting [8]), 100% (active); in experiment [2] (at 50.0 µM) it was 99% (active). The growth inhibition in experiment [3] (setting [7]) was 69%; in experiment [3] (setting [8]), 99% (active); in experiment [3] (at 50.0 µM), 99% (active); in experiment [4] (setting [7]) it was 45%; in experiment [4] (setting [8]), 99% (active); in experiment [4] (at 50.0 µM) it was 97% (active). In addition, the growth inhibition in experiment [5] (setting [7]) is 80% (active); in experiment [5] (setting [8]), 100% (active); in experiment [5] (at 50.0 µM) it was 98.5% (active); in experiment [6] (setting [7]), 65%; in experiment [6] (setting [8]), 99% (active); in experiment [6] (at 50.0 µM), 99% (active).
In the case of `O=S(=O)(/C=C/c1cccnc1)/C=C/c1cccnc1`, the growth inhibition in experiment [1] (setting [7]) was 0%; in experiment [1] (setting [8]), 2%; in experiment [1] (at 50.0 µM), -14.1%; in experiment [2] (setting [7]) it was 0%; in experiment [2] (setting [8]), -3%; in experiment [2] (at 50.0 µM), -1.65%. For the same molecule, the growth inhibition is 1% in experiment [3] (setting [7]); 6% in experiment [3] (setting [8]); 5.3% in experiment [3] (at 50.0 µM); 3% in experiment [4] (setting [7]); 10% in experiment [4] (setting [8]); 82.8% (active) in experiment [4] (at 50.0 µM). The growth inhibition in experiment [5] (setting [7]) is -2%; in experiment [5] (setting [8]), 3%; in experiment [5] (at 50.0 µM), 20.8%; in experiment [6] (setting [7]), -4%; in experiment [6] (setting [8]), -1%; in experiment [6] (at 50.0 µM), 1.25%.
Turning to `O=C1C2=C(c3ccccc31)C(c1ccccc1Cl)NC(=S)N2` (stereo not drawn), the growth inhibition in experiment [1] (setting [7]) was -5%; in experiment [1] (setting [8]), 11%; in experiment [1] (at 50.0 µM) it was 82.2% (active); in experiment [2] (setting [7]), -11%; in experiment [2] (setting [8]), 13%; in experiment [2] (at 50.0 µM), 39.3%. Besides, the growth inhibition in experiment [3] (setting [7]) was -18%; in experiment [3] (setting [8]) it was -4%; in experiment [3] (at 50.0 µM), 78.5% (active); in experiment [4] (setting [7]) it was 20%; in experiment [4] (setting [8]), 40%; in experiment [4] (at 50.0 µM), 63.4%. Besides, the growth inhibition in experiment [5] (setting [7]) is 14%; in experiment [5] (setting [8]), 60%; in experiment [5] (at 50.0 µM), 70% (active).
On to `CCOc1c(N=Nc2ccc(Cl)cc2)c(-c2ccccc2)nn1C(=S)S`, for which the growth inhibition was 4% in experiment [1] (setting [7]); 91% (active) in experiment [1] (setting [8]); 95.3% (active) in experiment [1] (at 50.0 µM); 2% in experiment [2] (setting [7]); 89% (active) in experiment [2] (setting [8]); 95.6% (active) in experiment [2] (at 50.0 µM). The growth inhibition in experiment [3] (setting [7]) is 8%; in experiment [3] (setting [8]) it was 92% (active); in experiment [3] (at 50.0 µM), 92% (active); in experiment [4] (setting [7]), 5%; in experiment [4] (setting [8]) it was 92% (active); in experiment [4] (at 50.0 µM), 91.5% (active). For the same molecule, the values for the growth inhibition in experiment [5] (setting [7]), in experiment [5] (setting [8]) and in experiment [5] (at 50.0 µM) were 0%, 94% (active) and 92.8% (active), respectively.
As for `CCOC(=O)CC1=NC(=Nc2cc(Cl)ccc2Cl)SC1`, the growth inhibition in experiment [1] (setting [7]) is 21%; in experiment [1] (setting [8]), 66%; in experiment [1] (at 50.0 µM), 64.5%; in experiment [2] (setting [7]), 23%; in experiment [2] (setting [8]), 56%; in experiment [2] (at 50.0 µM), 40.8%. Besides, the growth inhibition in experiment [3] (setting [7]) is 22%; in experiment [3] (setting [8]) it was 69%; in experiment [3] (at 50.0 µM), 79.6% (active); in experiment [4] (setting [7]), 24%; in experiment [4] (setting [8]), 30%; in experiment [4] (at 50.0 µM), 25.7%. Further, the growth inhibition is 29% in experiment [5] (setting [7]); 82% (active) in experiment [5] (setting [8]); 77.2% (active) in experiment [5] (at 50.0 µM); 38% in experiment [6] (setting [7]); 75% (active) in experiment [6] (setting [8]); 66.5% in experiment [6] (at 50.0 µM).
